# From PubChem BioAssay AID652208 (Broad Institute, 2013)
# Entries with a potency or affinity are not part of this list. The source made the active and inactive calls.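 Rule for the calls: active = Loss of cell signal with fitted half-effect dose at or below twice the top valid tested dose; inconclusive = Poor fit, or flat fit from -70 to -30 percent; inactive = Half-effect above limit, rising signal, or flat within 30 percent.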
# Assay: viability loss in HEK293T cells – cell-based, cherry-picks, cytotoxicity control for HIV Vif inhibitor project, dose response (AID 652208)
# Conditions: CellTiter-Glo luminescence, 24 h; series mostly up to 26 µM
row,SMILES,outcome
1,CCN1c2ccccc2NC2C1C(C(C)=O)C(=O)N2c1ccc(Cl)cc1 (stereo not drawn),inactive
2,Cc1ccc(CNCCCSc2ncccn2)cc1,inactive
3,CN1CCc2c(sc(NC(=O)c3cc(Cl)sc3Cl)c2C(N)=O)C1,inactive
4,CCC(C)C(=O)Nn1c(C2CC2)nc2cc(OC)c(OC)cc2c1=O (stereo not drawn),inactive
5,COc1cc(C(=O)NCCc2cn3ccc(C)cc3n2)cc(OC)c1OC,inactive
6,C[C@@H]1CN([C@H](C)CO)C(=O)CCCn2cc(nn2)CO[C@H]1CN(C)C(=O)c1ccccc1,inactive
7,COc1ccc(NC(=O)c2ccccc2NC(=O)CSc2ccc(C)cc2)cc1,inactive
8,Cc1ccc(Nc2cc(=O)[nH]c(=O)[nH]2)cc1C,inactive
9,COc1cccc(NC(=O)CSc2nnc(Cc3ccc(OC)c(OC)c3)o2)c1,inactive
10,CC(C)OC(=O)c1cn(-c2ccccc2)nc1-c1ccc2c(c1)OCCO2,inactive
11,CCOC(=O)Cc1csc(NC(=O)CSc2nnnn2-c2ccc(CC)cc2)n1,inactive
12,CC(C)C(=O)N=C1SC2CS(=O)(=O)CC2N1Cc1ccccc1 (stereo not drawn),inactive
13,CCOC(=O)c1c(C)[nH]c(-c2csc(N)n2)c1C,inactive
14,CC(C)(C)NC(=O)CN(Cc1ccc(F)cc1)C(=O)Cn1nnc(-c2ccc(F)cc2)n1,inactive
15,CCCCCCOC(=O)C(C#N)c1nc2ccccc2nc1N1CCOCC1 (stereo not drawn),inactive
16,CCOc1ccc(NC(=O)CN(C)C(=O)c2cc(S(=O)(=O)N3CCCCC3)ccc2Cl)cc1OCC,inactive
17,Cc1ccc(Nc2nc(N)nc(CSc3nnc(-c4ccncc4)o3)n2)cc1,inactive
18,O=C(c1ccc(Cl)c(Cl)c1)N(Cc1ccco1)c1ccc(O)cc1,inactive
